From PubChem BioAssay (NCATS) come the findings set out here.

Where “and” joins values, the source holds several entries; their conditions need not be identical. Identical values can stand only once. Unmarked numbers belong to inactive results. Records with an inconclusive call do not appear. Calls of active or inactive are those of the source. Unless noted, the call rests on the fitted dose curve; in most records, active means well fitted curve in the direction sought with a large enough effect; inconclusive means small, poorly fitted or top-dose-only effect, or another doubt; inactive means no such curve, though single readings can be large; an effect the other way counts as inactive or inconclusive.

Experiment [1] is described as follows: qHTS for differential inhibitors of proliferation of Plasmodium falciparum line 7G8 (AID 1815).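 Further: parasite growth measured after three days of incubation.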 Further: potency means the concentration at half of the fitted maximal effect.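 On activity change, negative = inhibition: plate controls were vehicle wells for no effect and reference inhibitor wells for full effect.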 On the technique in general: qHTS replaces the single test concentration by a dilution series.
A short description of experiment [2]: qHTS for differential inhibitors of proliferation of Plasmodium falciparum line W2 (AID 1883).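 Further: parasites grown with compound for 72 h before lysis and staining.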 Further: potency means the concentration at half of the fitted maximal effect.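 On activity change, negative = inhibition: 0% = vehicle wells and -100% = control inhibitor wells.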 Conditions: Potency: Plasmodium falciparum W2 proliferation inhibition.
The nature of experiment [3]: qHTS Assay for Modulators of Human Peripheral Myelin Protein 22 (PMP22) Expression/Activity (AID 1967; active means well fitted curve in the direction sought with a large enough effect in the signal ratio; the % refers to the signal ratio;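 further: 0% = untreated cells and 100% end not stated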). The gist of the method:
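Luminescence ratio of Pmp22 promoter-driven green luciferase to EF-alpha-driven red luciferase, in engineered mouse MSC80 Schwann cells, served as read-out. Compounds were incubated 24h; untreated cells defined 0% Activity; curves were classified by r2, magnitude and activity.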

The nature of experiment [4]: qHTS profiling for inhibitors of Plasmodium falciparum proliferation (AID 504749). Further: potency means the concentration at half of the fitted maximal effect.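 On activity, negative = inhibition: 0% = DMSO vehicle and full inhibition = artemisinin control.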 On all read-outs here: nearly all actives have a fitted effect of over 60% in size. Conditions: P. falciparum in erythrocytes, SYBR Green DNA, 72 h; for activity, negative = inhibition: at 28.7 µM (top of the series). The gist of the method:
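Parasite proliferation within erythrocytes, 72 h exposure. Endpoint: SYBR Green I fluorescence after overnight lysis at room temperature. Controls: 0.29 uM artemisinin, DMSO.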

Experiment [5] can be described thus: AP1 Signaling Pathway (AID 357; active means well fitted curve in either direction with a large enough effect, not every such curve was filed as active;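 further: ME-180 reporter cells stimulated with EGF at its EC50 level; on the % scale 0 is the no-effect control and ±100 the full control effect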). Conditions: ME-180 AP-1-bla reporter, EGF-induced, beta-lactamase ratio, 5 h. The essentials: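 Modulation of EGF-driven AP-1 transcription was assessed with a beta-lactamase reporter in ME-180 cells. Compound and EC50 EGF were co-incubated 5 hours at 37 °C before 2.5-hour CCF4 loading at room temperature and dual-emission reading.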

For experiment [6], the target named is Cytochrome P450 1A2 (Homo sapiens) (UniProt P05177). Nature of the experiment: p450-cyp1a2 (AID 410; calls by dose curve; further: potency means the concentration at half of the fitted maximal effect;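 on activity change, negative = inhibition: -100% = full effect of reference inhibitor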). The gist of the method: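 20nM CYP1A2 with 100uM Luciferin-ME (at Km) in 100mM KPO4; compound preincubated 10 min, NADPH regeneration added, 60 min at room temperature. Luciferin quantified by luminescence after detection reagent; normalized to 57 uM furafylline.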
Sequence of Cytochrome P450 1A2 (Homo sapiens) (P05177 whole entry, looked up): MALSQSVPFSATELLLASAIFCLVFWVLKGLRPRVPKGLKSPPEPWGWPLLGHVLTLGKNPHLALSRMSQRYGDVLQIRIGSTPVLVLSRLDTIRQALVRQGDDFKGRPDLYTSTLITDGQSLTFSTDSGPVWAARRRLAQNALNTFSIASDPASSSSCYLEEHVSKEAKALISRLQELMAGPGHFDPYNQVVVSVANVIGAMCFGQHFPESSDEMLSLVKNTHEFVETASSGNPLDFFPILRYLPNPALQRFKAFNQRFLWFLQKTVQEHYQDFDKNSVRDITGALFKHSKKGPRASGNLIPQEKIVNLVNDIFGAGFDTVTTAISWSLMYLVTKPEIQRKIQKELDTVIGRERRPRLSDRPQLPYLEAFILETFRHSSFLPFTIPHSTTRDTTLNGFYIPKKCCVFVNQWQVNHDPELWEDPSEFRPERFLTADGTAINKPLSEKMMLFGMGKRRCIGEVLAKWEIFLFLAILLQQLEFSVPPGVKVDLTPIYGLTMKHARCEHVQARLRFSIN

A short description of experiment [7]: Stat Signaling Pathway (AID 446; active means well fitted curve in either direction with a large enough effect, not every such curve was filed as active;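 further: ME-180 cervical cancer cells given 40 pM IL-6 alongside compound; SIE-controlled beta-lactamase reporter measured as 460/530 nm FRET emission ratio; on the % scale 0 is the no-effect control and ±100 the full control effect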). To be noted: ME-180 SIE beta-lactamase reporter, IL-6 stimulated, 5 h. The essentials: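 Screening format detects activators and inhibitors alike: ME-180 SIE-bla cells stimulated at 40 pM IL-6 for 5 hrs with compound, then dual-emission beta-lactamase read at 405 nm excitation.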
The target of experiment [8] is Glucocorticoid receptor (Homo sapiens) (UniProt P04150). Description: GR-GFP Redistribution (AID 450;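 active means compounds whose dose series gives a full or clear partial fitted curve of increased nuclear translocation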; further: potency means the concentration at half of the fitted maximal effect). To be noted: U2OS GR-GFP nuclear translocation, laser cytometry, 2 h.
Sequence of Glucocorticoid receptor (Homo sapiens) (P04150 whole entry, looked up, the tested form may be a part): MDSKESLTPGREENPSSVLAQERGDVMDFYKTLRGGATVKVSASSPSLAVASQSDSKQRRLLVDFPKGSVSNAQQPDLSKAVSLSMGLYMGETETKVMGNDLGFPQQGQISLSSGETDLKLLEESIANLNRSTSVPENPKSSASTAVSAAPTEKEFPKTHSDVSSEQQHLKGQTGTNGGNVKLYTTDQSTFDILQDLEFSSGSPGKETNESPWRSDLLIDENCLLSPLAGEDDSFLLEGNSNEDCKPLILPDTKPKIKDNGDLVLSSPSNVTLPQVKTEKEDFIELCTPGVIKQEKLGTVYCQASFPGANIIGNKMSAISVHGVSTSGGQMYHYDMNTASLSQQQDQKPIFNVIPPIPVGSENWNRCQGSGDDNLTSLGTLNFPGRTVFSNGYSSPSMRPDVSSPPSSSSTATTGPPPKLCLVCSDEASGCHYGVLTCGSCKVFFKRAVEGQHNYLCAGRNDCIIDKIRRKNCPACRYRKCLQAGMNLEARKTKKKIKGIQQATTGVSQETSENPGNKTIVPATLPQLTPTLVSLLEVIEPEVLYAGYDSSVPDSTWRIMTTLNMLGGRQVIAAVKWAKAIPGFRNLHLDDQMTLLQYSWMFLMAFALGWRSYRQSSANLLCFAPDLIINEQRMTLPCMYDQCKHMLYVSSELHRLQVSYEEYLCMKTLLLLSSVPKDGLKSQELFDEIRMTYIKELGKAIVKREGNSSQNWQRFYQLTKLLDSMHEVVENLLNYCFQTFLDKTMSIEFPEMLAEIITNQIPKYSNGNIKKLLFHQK
Experiment [9] shares this target. Description: GR-EFC Redistribution (AID 451; calls by dose curve; further: potency means the concentration at half of the fitted maximal effect). To be noted: CHO-K1 GR-EFC translocation, beta-gal luminescence, 2 h. The gist of the method: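 CHO-K1 cells stably expressing nuclear-localized β-gal enzyme acceptor and GR fused C-terminally to the enzyme donor fragment; ligand-driven nuclear translocation restores β-gal by complementation. Compounds titrated up to 46 uM final, 2 h at 37 °C; luminescence read.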

Experiment [10] concerns the target Guanine nucleotide-binding protein G(i) subunit alpha-1 (Homo sapiens) (UniProt P63096). Description: qHTS Assay for Inhibitors of RGS12 GoLoco Motif Activity (Green Fluorophore) (AID 879).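 Further: 0% = labeled peptide with Gαi1 and full inhibition = labeled peptide alone without protein; negative values mean loss of peptide binding seen as reduced polarization.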 The essentials:
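Fluorescence polarization assay: 50 nM Gαi1 with 10 nM FITC-labeled RGS12 GoLoco peptide in 10 mM Tris pH 7.5, 150 mM NaCl, 0.1 mM GDP, 0.05% NP40, 10 min at room temperature with compound.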

Experiment [11] deals with Pyruvate kinase (Leishmania mexicana) (UniProt Q27686). Description: qHTS Validation Assay for Inhibitors of Leishmania Mexicana Pyruvate Kinase (AID 945).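 Further: 0% = DMSO only neutral control wells.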 The gist of the method:
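Substrate mix (0.5 mM PEP, 0.1 mM ADP, 7 mM MgCl2, 50 mM KCl, pH 7.2 imidazole) received compound by pin tool, then 0.2 nM LmPYK E451W. After 1 h at room temperature, PKLight was added and luminescence measured.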

The target in experiment [12] is Pyruvate kinase PKM (Homo sapiens) (UniProt P14618). Nature of the experiment: qHTS Assay for Activators of Human Muscle Pyruvate Kinase (AID 954; active means well fitted curve in the direction sought with a large enough effect, not every such curve was filed as active;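 further: 0% = uninhibited enzyme and -100% = no enzyme or full thiadiazolimine inhibition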). The essentials: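 Reaction: 0.1 nM purified PKM2 with 0.5 mM phosphoenolpyruvate and 0.1 mM ADP, room temperature, 1 h. Readout: luciferase-based ATP luminescence after stop reagent. Activators judged against a 0.3 nM enzyme column.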
Sequence of Pyruvate kinase PKM (Homo sapiens) (P14618 whole entry, looked up): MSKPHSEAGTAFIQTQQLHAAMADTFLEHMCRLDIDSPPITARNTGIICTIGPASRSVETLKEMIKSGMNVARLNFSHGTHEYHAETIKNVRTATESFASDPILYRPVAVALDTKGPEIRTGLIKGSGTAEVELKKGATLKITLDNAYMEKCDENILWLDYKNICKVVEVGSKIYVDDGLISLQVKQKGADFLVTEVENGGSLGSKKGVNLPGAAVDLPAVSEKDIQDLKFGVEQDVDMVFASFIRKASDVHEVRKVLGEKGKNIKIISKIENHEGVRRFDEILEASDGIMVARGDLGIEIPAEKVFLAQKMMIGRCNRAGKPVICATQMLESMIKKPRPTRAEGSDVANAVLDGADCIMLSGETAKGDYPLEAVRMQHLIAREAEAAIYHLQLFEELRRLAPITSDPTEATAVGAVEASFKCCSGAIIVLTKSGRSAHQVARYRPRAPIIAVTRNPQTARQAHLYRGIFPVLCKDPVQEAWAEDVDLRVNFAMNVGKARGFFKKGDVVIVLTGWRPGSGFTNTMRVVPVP

Experiment [13] concerns the target Alpha-galactosidase A (Homo sapiens) (UniProt P06280). Description: Counterscreen for Glucocerebrosidase Inhibitors: qHTS Assay for Human alpha-Galactosidase at pH 4.5 (AID 992). Further: 0% is about no effect. The essentials:
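Concentration-response curves (0.7 nM to 77 uM final) were modeled with the Hill equation to give AC50. Reactions: 2 nM enzyme, 80 uM fluorogenic alpha-galactoside, pH 4.5 citric acid buffer, 20 min, room temperature.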
A general note: The purpose of a counterscreen is to sort out artefacts and off-target activity.

In experiment [14] the target is alpha-glucosidase (Oryza sativa, rice) (UniProt Q653V4). Nature of the experiment: Counterscreen for Glucocerebrosidase Inhibitors: qHTS Assay for Rice alpha-Glucosidase at pH 5.0 (AID 997).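 Further: 0% = full activity with enzyme and -100% = basal without enzyme.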 The essentials: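 Rice alpha-glucosidase (4 nM final) with 400 uM 4-methylumbelliferyl-alpha-D-glucopyranoside in citrate buffer pH 5.0, 20 min at room temperature, stopped at pH 10; fluorescence 365/440 nm, compounds 0.7 nM–77 uM, AC50 from Hill fits.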

The nature of experiment [15]: qHTS for differential inhibitors of proliferation of Plasmodium falciparum line Dd2 (AID 1882).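 Further: plate controls were DMSO vehicle for no effect and 0.29 µM artemisinin for full effect; nearly all actives have a fitted effect of over 65% in size.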 Conditions: Potency: Plasmodium falciparum Dd2 proliferation inhibition. The gist of the method: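 Dd2-infected erythrocytes (0.3% parasitemia, 2.5% hematocrit final) incubated with compound 72 h at 37 C, 5% CO2; lysed with saponin/Triton buffer containing SYBR Green I, incubated overnight in the dark, then read by fluorescence (485/535 nm). Normalized to 0.29 uM artemisinin and DMSO.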

Experiment [16] concerns the target M-phase phosphoprotein 8 (Homo sapiens) (UniProt Q99549). Nature of the experiment: qHTS Validation Assay for Inhibitors for MPP8 Chromodomain Interactions with Methylated Histone Tails (AID 488949).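 Further: 50 nM MPP8 with 50 nM peptide preformed then compounds added for 30 min; AlphaScreen signal from MPP8 chromodomain bound to biotinylated H3K9me3 peptide; top concentration of the series differs between compounds; on the % scale 0 is the no-effect control and ±100 the full control effect; nearly all actives have a fitted effect of over 55% in size.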 The gist of the method:
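50 nM MPP8 + 50 nM b-H3K9me3 peptide, PBS pH 7.4/0.01% Tween-20, 30 min RT; + cpd 30 min RT; + AlphaScreen donor/Ni-chelate acceptor beads 10 ug/mL final, 30 min dark; luminescence read.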

Experiment [17] in a line: Primary qHTS for inhibitors of nuclear receptor binding SET domain protein 2 (NSD2) in an isogenic RCH-ACV NSD2 p.E1099K mutant (9B) (AID 1645876). Further: potency means the concentration at half of the fitted maximal effect; nearly all actives have a fitted effect of over 70% in size.
Experiment [18] is described as follows: Primary qHTS for inhibitors of nuclear receptor binding SET domain protein 2 (NSD2) in an RCH-ACV wild type WT cells (2C) (AID 1645877). Further: potency means the concentration at half of the fitted maximal effect; nearly all actives have a fitted effect of over 70% in size.
Setting [19] is: at 7.69 µM (top of the series) unless noted.

Sequence of Guanine nucleotide-binding protein G(i) subunit alpha-1 (Homo sapiens) (P63096 whole entry, looked up): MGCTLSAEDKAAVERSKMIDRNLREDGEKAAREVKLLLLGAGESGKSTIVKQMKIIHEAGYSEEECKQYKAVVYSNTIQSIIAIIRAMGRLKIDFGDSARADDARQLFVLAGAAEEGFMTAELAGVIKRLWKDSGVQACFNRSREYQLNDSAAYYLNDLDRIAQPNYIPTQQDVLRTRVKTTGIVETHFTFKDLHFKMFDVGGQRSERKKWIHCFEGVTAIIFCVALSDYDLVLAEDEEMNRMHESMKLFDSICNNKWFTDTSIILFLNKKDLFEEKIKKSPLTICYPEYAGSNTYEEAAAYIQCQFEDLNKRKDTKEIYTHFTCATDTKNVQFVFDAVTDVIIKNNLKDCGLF
Sequence of Pyruvate kinase (Leishmania mexicana) (Q27686 2-499 E452W): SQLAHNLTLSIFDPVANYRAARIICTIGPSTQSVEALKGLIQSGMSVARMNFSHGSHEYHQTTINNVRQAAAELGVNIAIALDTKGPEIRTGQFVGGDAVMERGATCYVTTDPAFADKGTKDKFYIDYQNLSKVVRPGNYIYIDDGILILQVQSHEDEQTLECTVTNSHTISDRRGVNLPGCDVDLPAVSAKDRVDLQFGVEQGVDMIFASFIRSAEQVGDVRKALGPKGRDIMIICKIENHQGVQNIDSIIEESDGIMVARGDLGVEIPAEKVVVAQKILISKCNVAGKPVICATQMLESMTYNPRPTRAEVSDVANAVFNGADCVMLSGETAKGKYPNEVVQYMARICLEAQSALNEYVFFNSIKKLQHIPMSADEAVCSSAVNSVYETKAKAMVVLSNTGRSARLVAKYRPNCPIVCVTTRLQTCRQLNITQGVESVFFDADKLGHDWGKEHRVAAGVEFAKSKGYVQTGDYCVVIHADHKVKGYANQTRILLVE
Sequence of Alpha-galactosidase A (Homo sapiens) (P06280 whole entry, looked up): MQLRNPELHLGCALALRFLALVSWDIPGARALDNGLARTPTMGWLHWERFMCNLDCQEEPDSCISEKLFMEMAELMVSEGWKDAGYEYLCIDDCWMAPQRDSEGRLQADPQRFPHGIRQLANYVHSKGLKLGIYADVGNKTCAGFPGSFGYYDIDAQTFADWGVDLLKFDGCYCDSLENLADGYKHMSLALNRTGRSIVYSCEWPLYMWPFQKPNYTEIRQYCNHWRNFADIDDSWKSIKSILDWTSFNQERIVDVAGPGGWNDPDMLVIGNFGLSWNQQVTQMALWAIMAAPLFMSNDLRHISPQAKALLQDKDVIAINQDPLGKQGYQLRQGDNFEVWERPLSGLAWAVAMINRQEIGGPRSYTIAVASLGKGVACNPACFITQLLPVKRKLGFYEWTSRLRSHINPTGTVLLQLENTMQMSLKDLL
Sequence of M-phase phosphoprotein 8 (Homo sapiens) (Q99549 whole entry, looked up): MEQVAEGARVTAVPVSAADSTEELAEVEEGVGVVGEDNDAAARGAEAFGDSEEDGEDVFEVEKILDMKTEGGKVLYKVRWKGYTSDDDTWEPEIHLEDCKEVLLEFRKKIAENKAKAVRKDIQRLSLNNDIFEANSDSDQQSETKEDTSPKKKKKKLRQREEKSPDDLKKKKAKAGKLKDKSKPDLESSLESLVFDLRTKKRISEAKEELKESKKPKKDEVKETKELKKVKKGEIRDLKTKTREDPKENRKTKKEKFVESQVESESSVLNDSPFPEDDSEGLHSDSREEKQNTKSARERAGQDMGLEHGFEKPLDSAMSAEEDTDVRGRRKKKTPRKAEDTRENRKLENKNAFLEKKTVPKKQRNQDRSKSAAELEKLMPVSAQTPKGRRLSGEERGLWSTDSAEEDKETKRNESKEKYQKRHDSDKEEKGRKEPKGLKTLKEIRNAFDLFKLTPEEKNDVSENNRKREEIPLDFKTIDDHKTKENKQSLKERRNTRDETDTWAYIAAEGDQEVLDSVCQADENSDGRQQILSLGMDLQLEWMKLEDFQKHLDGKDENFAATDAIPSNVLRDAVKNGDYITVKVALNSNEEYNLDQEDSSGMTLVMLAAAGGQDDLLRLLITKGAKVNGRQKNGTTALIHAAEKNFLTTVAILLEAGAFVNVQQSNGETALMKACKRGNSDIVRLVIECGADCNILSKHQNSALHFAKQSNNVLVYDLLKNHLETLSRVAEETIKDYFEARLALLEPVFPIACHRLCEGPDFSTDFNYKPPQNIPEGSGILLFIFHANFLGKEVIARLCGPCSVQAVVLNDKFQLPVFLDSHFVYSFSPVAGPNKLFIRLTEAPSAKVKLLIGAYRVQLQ

`CN=C(N)NCCCC(N)C(=O)O` (stereo unspecified): the Potency result in experiment [1] and in [2] was “inactive” each time. Besides, the result in experiment [3] was inactive. The activity, negative = inhibition in experiment [4] (parasite line A) is 12.3%; in experiment [4] (parasite line B), 12.2%.
As for `CN1C2CC(OC(=O)C(CO)c3ccccc3)CC1C1OC12` (stereo unspecified), the Potency entry in [1] is “inactive”. Besides, in [3], the outcome was inactive.
In the case of `CC(C)C1NC(=O)[C@H](CCCCN)NC(=O)[C@@H](Cc2c[nH]c3ccccc23)NC(=O)[C@H](Cc2ccc(O)cc2)NC(=O)[C@H](C)N(C)C(=O)[C@H](Cc2ccccc2)NC1=O` (stereo partly specified), the Potency result in [1] was “inactive”.
As for `NCCC(=O)NCCc1cnc[nH]1`, the activity change, negative = inhibition in experiment [5] (at 17.2 µM (top of the series)) is -8.55%; in [5] (at 38 µM (top of the series)), 7.43%. Further, the Potency result in experiment [6], in [11], in experiment [1], in experiment [15], in experiment [2] and in experiment [16] was “inactive” throughout. The activity, negative = inhibition in experiment [7] (at 17.2 µM (top of the series)) was 9.79%; in [7] (at 38 µM (top of the series)) it was -27.3%. In addition, the Potency in [8] was > 46 µM and > 20.6 µM; in [9], > 46 µM and > 20.6 µM. The compound was classed as inactive in experiment [10], in experiment [12], in experiment [13], in [14] and in [3].
As to `COc1c2c(nc3ccccc13)OC(C(C)(O)CO)C2` (stereo unspecified), the Potency entry in experiment [1] and in experiment [2] was “inactive” in each case. Further, the compound was called inactive in [3].
Turning to `Cc1ccccc1N1CCN(S(=O)(=O)C[C@]23CCC(CC2NC(=O)[C@@H](N)CCS(C)(=O)=O)C3(C)C)CC1` (stereo partly specified), the Potency in [2] was 12.6 µM (active).
As to `COc1nnc2ccc(N3CCC(c4ccc(OCCN5CCN(C)C(=O)[C@H]5C)cc4)CC3)nn12`, the Potency was 0.0661 µM (active) in [17] and 0.0525 µM (active) in experiment [18].
Consider `CC(=O)[C@@]1(O)CC[C@H]2C3CCC4=CC(=O)CC[C@]4(C)C3CC[C@@]21C` (stereo partly specified), for which, in [3], the call was inactive.
`CC(=O)O[C@H]1C[C@@H]2CCC3C(CC[C@@]4(C)[C@H]3C[C@H]([N+]3(C)CCCCC3)[C@@H]4OC(C)=O)[C@@]2(C)C[C@@H]1[N+]1(C)CCCCC1` (stereo partly specified): the Potency entry in experiment [1], in experiment [15] and in experiment [16] was “inactive” each time. In experiment [3], the call was inactive.
As to `C[C@]12CCC(=O)C=C1CC[C@@H]1C2[C@@H](O)C[C@@]2(C)[C@H]1CC[C@]2(O)C(=O)CO` (stereo partly specified), in experiment [2], the Potency entry was “inactive”. Moreover, in experiment [3], the compound was called inactive.
`O=C1NC(=O)[C@@H](c2c[nH]c3ccccc23)[C@H]1c1cn2c3c(cccc13)CCC2`: the Potency in [17] is 1.18 µM (active); in [18], 0.934 µM (active).
In the case of `N=C(N)SCCc1cccc(CCSC(=N)N)c1`, the activity change, negative = inhibition in [5] (setting [19]) is 7.41% [at 38 µM]. Further, the activity, negative = inhibition in experiment [7] (setting [19]) was 0.643% [at 38 µM]. Moreover, the Potency in [8] was > 46 µM; in experiment [9] it was > 46 µM; in experiment [1], 6.31 µM (active); in experiment [2], 1 µM (active). Moreover, the compound was classed as inactive in [10], in experiment [12], in experiment [13], in experiment [14] and in [3]. Besides, the Potency result in experiment [11] is “inactive”.
On to `CN1CCc2cc(Cl)c(O)cc2C(c2ccccc2)C1` (stereo unspecified), for which the Potency is 7.94 µM (active) in [1] and 4.47 µM (active) in [2]. For the same compound, the compound was classed as inactive in experiment [3].
As to `CC(C)(C)[C@]1(O)CCN2CC3c4ccccc4CCc4cccc(c43)[C@@H]2C1` (stereo partly specified), the Potency in [1] was 5.62 µM (active) and 5.01 µM (active); in [2] it was 2.82 µM (active) and 2.24 µM (active). Moreover, the Potency entry in experiment [16] was “inactive”.
`COC(=O)c1c(-c2cc(OC)c(OC)c(OC)c2)c2ccc(OCc3ccccn3)cc2c(=O)n1-c1ccc(N)cc1`: in experiment [5] (setting [19]), the activity change, negative = inhibition was -16.9% [at 38 µM]. Also, the Potency result in experiment [6] and in experiment [11] was “inactive” throughout. The activity, negative = inhibition in [7] (setting [19]) was -8.64% [at 38 µM]. The Potency is > 46 µM in experiment [8], > 46 µM in experiment [9], 0.891 µM (active) in experiment [1] and 2.24 µM (active) in [2]. The call in [10], in experiment [12], in experiment [13] and in [14] was inactive.
Regarding `C[C@H](Cc1ccccc1)Nc1ncnc2c1ncn2[C@@H]1O[C@H](CO)[C@H](O)[C@H]1O`, in experiment [1], the Potency result was “inactive”.
On to `CN(C)C1C(=O)C(C(N)=O)=C(O)[C@@]2(O)C(=O)C3=C(O)c4c(O)ccc(Cl)c4[C@@H](O)C3C[C@@H]12` (stereo partly specified), for which the Potency in experiment [2] was 0.891 µM (active). For the same compound, the result in experiment [3] was inactive.
On to `CN1C[C@H](C(=O)N[C@]2(C)O[C@@]3(O)C4CCCN4C(=O)[C@H](Cc4ccccc4)N3C2=O)C[C@@H]2c3cccc4[nH]cc(c34)C[C@H]21` (stereo partly specified), for which the figures for the Potency in experiment [4] (parasite line A) and in [4] (parasite line B) were 8.91 µM (active) and 4.47 µM (active), respectively.
As for `COc1ccc(CCNC[C@@H](O)c2ccc(O)cc2)cc1OC`, the Potency entry in [1] and in [16] was “inactive” in each case. Also, in experiment [3], the result was inactive. The activity, negative = inhibition is 10.4% in [4] (parasite line A) and 8.86% in experiment [4] (parasite line B).
In the case of `NC(=S)c1ccc[n+]([C@@H]2O[C@@H](COP(=O)([O-])OP(=O)(O)OC[C@H]3O[C@@H](n4cnc5c(N)ncnc54)[C@H](OP(=O)(O)O)[C@H]3O)C(O)C2O)c1` (stereo partly specified), the Potency result in experiment [1], in experiment [15] and in experiment [2] was “inactive” throughout. The result in experiment [3] was inactive.
In the case of `CCCC(=O)NCCc1c2n(c3ccc(OC)cc13)Cc1ccccc1-2`, the activity change, negative = inhibition in experiment [5] (setting [19]) was -34.8% [at 38 µM]. Further, the Potency in [6] was 2.51 µM (active); in [8] it was > 46 µM; in experiment [9], > 46 µM; in experiment [1] it was 11.2 µM (active); in experiment [2] it was 7.08 µM (active). The compound was classed as inactive in experiment [10], in experiment [12], in [13], in experiment [14] and in [3]. Also, the Potency entry in experiment [11] is “inactive”.
